Measurements reported in PMC5540273 (PLoS ONE, 2017).

Legend:
Settings in all cases: concentration: 1 μM, replicates: in singlicate; n = 1
SRPK2 = system: SRPK2
SRPK3 = system: SRPK3
STK16 = system: STK16
STK33 = system: STK33
STK35 = system: STK35
STK36 = system: STK36
STK39 = system: STK39
SYK = system: SYK
SgK110 = system: SgK110
TAK1 = system: T1, TAK1
T1 construct: gene MAP3K7
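Also: KINOMEscan kinase panel screen.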

| Structure (SMILES) | %Inh (SRPK2) [%] | %Inh (SRPK3) [%] | %Inh (STK16) [%] | %Inh (STK33) [%] | %Inh (STK35) [%] | %Inh (STK36) [%] | %Inh (STK39) [%] | %Inh (SYK) [%] | %Inh (SgK110) [%] | %Inh (TAK1) [%] |
| --- | --- | --- | --- | --- | --- | --- | --- | --- | --- | --- |
| O=c1cc(N2CCOCC2)nc2n(Cc3ccccc3F)ccn12 [GSK2297428] | 0 | 0 | 0 | 0 | 0 | 0 | 0 | 21 | 0 | 0 |
| CCn1c(-c2ccccc2)nc2cnccc21 [SB-733416] | 0 | 5 | 0 | 0 | 7 | 0 | 8 | 17 | 0 | 0 |
| COc1ccc(Nc2nccc(N3CCC(NC(=O)C(C)c4ccc(Cl)cc4)C3)n2)cc1 (centres unmarked) [GSK1379735] | 0 | 34 | 0 | 0 | 7 | 1 | 13 | 25 | 0 | 0 |
| CNCc1ccc2nc(NC(=O)c3ccc(C(C)(C)C)cc3)cn2c1 | 5 | 0 | 0 | 1 | 0 | 11 | 42 | 2 | 9 | 20 |
| Fc1ccc(-c2nc3n(c2-c2ccncc2)CCS3)cc1 [GI98581] | 0 | 0 | 0 | 1 | 0 | 7 | 0 | 28 | 0 | 0 |
